Among the data in PubChem BioAssay (NCATS) are Potency, Z-AUC and outcome values, retold here.

Values joined by “and” are separate entries in the source; they are usually repeats but may differ in a detail not shown here. Identical values can stand only once. Records with an inconclusive call do not appear. Active and inactive are the calls of the source. Unless noted, the call rests on the fitted dose curve; in most records, active means well fitted curve in the direction sought with a large enough effect; inconclusive means small, poorly fitted or top-dose-only effect, or another doubt; inactive means no such curve, though single readings can be large; an effect the other way counts as inactive or inconclusive.

Assay [1] concerns the target Cytochrome P450 2D6 (Homo sapiens) (UniProt P10635). The assay is described as follows: Cytochrome P450 family 2 subfamily D member 6 (CYP2D6) small molecule antagonists: luciferase biochemical (cell-free) qHTS assay (AID 1645840; active means well fitted curve in the direction sought with a large enough effect in the repeat runs; an effect the other way counts as inactive or inconclusive; further: nearly all actives have a fitted effect of over 55% in size; further: potency means the concentration at half of the fitted maximal effect). The procedure, abridged:
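P450-Glo luminescent screen: recombinant CYP2D6 enzyme–proluciferin substrate mix preincubated with compound 10 min at room temperature, then NADPH regeneration added for 1 h at room temperature. Detection reagent added for 20 min; luciferin light read as relative luminescence units.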
Background: In qHTS, concentration-response curves come from the screen itself.

Assay [2] deals with Cytochrome P450 2C9 (Homo sapiens) (UniProt P11712). Kind of assay: Cytochrome P450 family 2 subfamily C member 9 (CYP2C9) small molecule antagonists: luciferase biochemical (cell-free) qHTS assay (AID 1645842; active means well fitted curve in the direction sought with a large enough effect in the repeat runs; an effect the other way counts as inactive or inconclusive; further: nearly all actives have a fitted effect of over 55% in size; further: potency means the concentration at half of the fitted maximal effect). In a few lines: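 Luminescence, after 20 min with luciferin detection reagent, reflected CYP2C9 turnover during a 1 h NADPH-driven reaction at 37C. Enzyme-substrate mix contained 0.4% bovine serum albumin and was preincubated with compound 10 min at room temperature.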
Chain of Cytochrome P450 2C9 (Homo sapiens) (P11712 whole entry, looked up): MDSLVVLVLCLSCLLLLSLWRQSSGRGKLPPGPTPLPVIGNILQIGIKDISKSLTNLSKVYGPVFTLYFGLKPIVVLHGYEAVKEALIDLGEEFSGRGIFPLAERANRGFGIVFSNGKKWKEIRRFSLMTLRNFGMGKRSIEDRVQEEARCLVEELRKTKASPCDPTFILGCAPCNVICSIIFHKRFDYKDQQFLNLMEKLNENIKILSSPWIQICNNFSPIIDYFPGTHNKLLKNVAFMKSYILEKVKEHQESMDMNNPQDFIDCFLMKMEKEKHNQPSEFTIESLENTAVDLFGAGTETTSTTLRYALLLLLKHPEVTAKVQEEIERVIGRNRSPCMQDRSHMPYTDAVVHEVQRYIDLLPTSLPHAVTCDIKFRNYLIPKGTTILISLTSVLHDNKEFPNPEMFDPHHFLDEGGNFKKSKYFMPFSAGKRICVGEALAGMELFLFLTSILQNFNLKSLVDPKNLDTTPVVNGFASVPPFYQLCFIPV

Assay [3] has as its target Glutathione peroxidase 1 (Homo sapiens) (UniProt P07203). Kind of assay: Primary qHTS Assay for Inhibitors of Recombinant Selenoprotein Glutathione Peroxidase 1 (GPX1) (AID 1845191). Further: nearly all actives have a fitted effect of over 65% in size. The procedure, abridged:
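10 nM GPX1 + cpd, 30 min RT; start w/ 1 mM GSH, 0.5 mM cumene hydroperoxide, 0.5 mM NADPH, 100 nM GR, 0.01% BSA; buffer 50 mM Tris-HCl pH 7.5, 2 mM EDTA, 150 mM NaCl; Fl 340/450, 0 & 15 min.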

Assay [4] has as its target Phospholipid hydroperoxide glutathione peroxidase GPX4 (Homo sapiens) (UniProt P36969). The assay is described as follows: Primary qHTS Assay for Inhibitors of Recombinant Selenoprotein Glutathione Peroxidase 4 (GPX4) (AID 1845192). Further: nearly all actives have a fitted effect of over 65% in size. The procedure, abridged:
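NADPH consumption, followed by fluorescence at 340/450 nm between 0 and 15 min, reports GPX4 activity via coupled glutathione reductase (100 nM). Enzyme 200 nM was pre-exposed to compound 30 min; 0.5 mM cumene hydroperoxide and 1 mM GSH served as substrates.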

Assay [5] concerns the target Rap guanine nucleotide exchange factor 3 (Homo sapiens) (UniProt O95398). The assay is described as follows: Confirmatory qHTS for antagonist of cAMP-regulated guanine nucleotide exchange factor 3 (EPAC1) (AID 1645880). Further: nearly all actives have a fitted effect of over 55% in size. Further: potency means the concentration at half of the fitted maximal effect. The procedure, abridged:
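Nucleotide exchange uses 100 nM EPAC1, 250 nM RAP1B-BODIPY-GDP and 50 uM GDP, with compounds in a concentration-titration series. After 5 min at room temperature, fluorescence (480 nm ex/540 nm em) is read every 5 min for 30 min. Data are normalized to control ATA and DMSO.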

The target is the same in assay [6]. The assay is described as follows: Confirmatory qHTS for agonist of cAMP-regulated guanine nucleotide exchange factor 3 (EPAC1) (AID 1645881). Further: nearly all actives have a fitted effect of over 75% in size. Further: potency means the concentration at half of the fitted maximal effect.
The target in assay [7] is Rap guanine nucleotide exchange factor 4 (Homo sapiens) (UniProt Q8WZA2). Kind of assay: Confirmatory qHTS for agonist of cAMP-regulated guanine nucleotide exchange factor 4 (EPAC2) (AID 1645884).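 Further: nucleotide exchange releases bodipy-GDP from Rap1 and this lowers its fluorescence; on the % scale 0 is the no-effect control and ±100 the full control effect; nearly all actives have a fitted effect of over 65% in size.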
Chain of Rap guanine nucleotide exchange factor 4 (Homo sapiens) (Q8WZA2 whole entry, looked up): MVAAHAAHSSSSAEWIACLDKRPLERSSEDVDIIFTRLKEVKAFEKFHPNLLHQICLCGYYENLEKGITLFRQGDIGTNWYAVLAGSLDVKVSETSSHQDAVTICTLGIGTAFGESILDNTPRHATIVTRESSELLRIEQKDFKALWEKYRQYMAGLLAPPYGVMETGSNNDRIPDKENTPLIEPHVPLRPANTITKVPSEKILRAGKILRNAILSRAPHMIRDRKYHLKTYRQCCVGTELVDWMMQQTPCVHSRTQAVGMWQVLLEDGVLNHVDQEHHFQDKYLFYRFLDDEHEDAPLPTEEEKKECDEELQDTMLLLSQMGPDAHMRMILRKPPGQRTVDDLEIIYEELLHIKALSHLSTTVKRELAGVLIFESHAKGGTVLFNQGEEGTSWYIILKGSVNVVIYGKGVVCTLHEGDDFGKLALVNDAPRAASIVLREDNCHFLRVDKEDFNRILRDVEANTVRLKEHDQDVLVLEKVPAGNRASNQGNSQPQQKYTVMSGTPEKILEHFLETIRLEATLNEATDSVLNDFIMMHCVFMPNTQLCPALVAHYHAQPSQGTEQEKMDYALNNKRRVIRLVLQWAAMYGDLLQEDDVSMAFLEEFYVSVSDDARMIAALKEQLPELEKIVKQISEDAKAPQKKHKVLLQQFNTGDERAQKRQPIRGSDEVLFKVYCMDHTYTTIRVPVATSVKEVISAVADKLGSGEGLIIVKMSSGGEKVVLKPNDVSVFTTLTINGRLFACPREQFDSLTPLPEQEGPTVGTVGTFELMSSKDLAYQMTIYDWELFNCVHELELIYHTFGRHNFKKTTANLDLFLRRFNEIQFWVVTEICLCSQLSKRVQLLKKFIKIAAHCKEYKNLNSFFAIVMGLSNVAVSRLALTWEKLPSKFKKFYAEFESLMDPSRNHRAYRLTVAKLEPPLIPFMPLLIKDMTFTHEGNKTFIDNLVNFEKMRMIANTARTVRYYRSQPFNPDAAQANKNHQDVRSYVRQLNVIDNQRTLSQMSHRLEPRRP
Assay [8] has the same target. The assay is described as follows: Confirmatory qHTS for antagonist of cAMP-regulated guanine nucleotide exchange factor 4 (EPAC2) (AID 1645885). Further: nearly all actives have a fitted effect of over 25% in size. Further: potency means the concentration at half of the fitted maximal effect.
Assay [9] concerns the target Rap guanine nucleotide exchange factor 3 (Homo sapiens) (UniProt O95398). The assay is described as follows: Counterscreen qHTS for agonist of cAMP-regulated guanine nucleotide exchange factor 3 (EPAC1) (AID 1645889). Further: nearly all actives have a fitted effect of over 40% in size. Further: potency means the concentration at half of the fitted maximal effect. The procedure, abridged:
(§1)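 Rap1B-BODIPY-GDP 250 nM + GDP 50 uM; cpds 7-pt, final 9.74 nM–152 uM (activator mode) or from 7.32 nM upwards (inhibitor mode); RT; FI 480/540 nm at 5 and 30 min, then ± cAMP, reread.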
A general note: The purpose of a counterscreen is to sort out artefacts and off-target activity.

Assay [10] has the same target. Kind of assay: Counterscreen qHTS for antagonist of cAMP-regulated guanine nucleotide exchange factor 3 (EPAC1) (AID 1645888).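 Further: fluorescence loss as bound BODIPY-GDP is released from Rap1B; % of control where 0% means no effect.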 The procedure, abridged: as §1
Assay [11] is described as follows: qHTS drug screen for cell cycle checkpoint inhibitors in PARPi-resistant BRCA-mutant ovarian cancer cell lines. (AID 1963452; calls by dose curve). The following applies: PEO1/OlaR viability, CellTiter-Glo luminescence, 96 h, stronger effect = lower value. The procedure, abridged: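 PEO1, PEO4 and PEO1/OlaR ovarian cancer cells, 600 per well, exposed 96 h at 37C to a dilution series. Viability read by CellTiter-Glo luminescence, normalized to DMSO and empty wells; activity summarized as Z-AUC.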

Assay [12] concerns the target N-terminal Xaa-Pro-Lys N-methyltransferase 1 (Homo sapiens) (UniProt Q9BV86). Kind of assay: Confirmatory qHTS for Inhibitors of N-terminal methyltransferase 1 (NTMT1): MTaseGlo Assay (AID 1645874). Further: potency means the concentration at half of the fitted maximal effect; nearly all actives have a fitted effect of over 65% in size. In a few lines: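 Luminescent MTase-Glo read-out of SAH. 125 nM NTMT1, 100 uM SAM, 1 uM SPKRIA substrate, 30 min RT reaction after 15 min compound preincubation. Normalized to no-enzyme and DMSO controls; Hill fit.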

Chain of Cytochrome P450 2D6 (Homo sapiens) (P10635 whole entry, looked up): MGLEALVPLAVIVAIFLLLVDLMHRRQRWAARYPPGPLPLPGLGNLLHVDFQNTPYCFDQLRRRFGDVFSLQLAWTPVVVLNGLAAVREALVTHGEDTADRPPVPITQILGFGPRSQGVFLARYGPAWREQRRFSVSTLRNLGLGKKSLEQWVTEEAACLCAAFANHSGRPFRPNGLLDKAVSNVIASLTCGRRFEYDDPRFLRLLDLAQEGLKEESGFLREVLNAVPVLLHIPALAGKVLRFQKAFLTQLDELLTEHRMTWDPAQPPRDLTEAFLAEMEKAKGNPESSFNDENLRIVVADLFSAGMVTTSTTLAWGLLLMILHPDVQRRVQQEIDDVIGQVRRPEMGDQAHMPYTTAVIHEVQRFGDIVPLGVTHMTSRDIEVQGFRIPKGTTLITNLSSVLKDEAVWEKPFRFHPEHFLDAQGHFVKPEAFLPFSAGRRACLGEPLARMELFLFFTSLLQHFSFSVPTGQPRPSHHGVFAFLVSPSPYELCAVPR
Chain of Rap guanine nucleotide exchange factor 3 (Homo sapiens) (O95398 whole entry, looked up): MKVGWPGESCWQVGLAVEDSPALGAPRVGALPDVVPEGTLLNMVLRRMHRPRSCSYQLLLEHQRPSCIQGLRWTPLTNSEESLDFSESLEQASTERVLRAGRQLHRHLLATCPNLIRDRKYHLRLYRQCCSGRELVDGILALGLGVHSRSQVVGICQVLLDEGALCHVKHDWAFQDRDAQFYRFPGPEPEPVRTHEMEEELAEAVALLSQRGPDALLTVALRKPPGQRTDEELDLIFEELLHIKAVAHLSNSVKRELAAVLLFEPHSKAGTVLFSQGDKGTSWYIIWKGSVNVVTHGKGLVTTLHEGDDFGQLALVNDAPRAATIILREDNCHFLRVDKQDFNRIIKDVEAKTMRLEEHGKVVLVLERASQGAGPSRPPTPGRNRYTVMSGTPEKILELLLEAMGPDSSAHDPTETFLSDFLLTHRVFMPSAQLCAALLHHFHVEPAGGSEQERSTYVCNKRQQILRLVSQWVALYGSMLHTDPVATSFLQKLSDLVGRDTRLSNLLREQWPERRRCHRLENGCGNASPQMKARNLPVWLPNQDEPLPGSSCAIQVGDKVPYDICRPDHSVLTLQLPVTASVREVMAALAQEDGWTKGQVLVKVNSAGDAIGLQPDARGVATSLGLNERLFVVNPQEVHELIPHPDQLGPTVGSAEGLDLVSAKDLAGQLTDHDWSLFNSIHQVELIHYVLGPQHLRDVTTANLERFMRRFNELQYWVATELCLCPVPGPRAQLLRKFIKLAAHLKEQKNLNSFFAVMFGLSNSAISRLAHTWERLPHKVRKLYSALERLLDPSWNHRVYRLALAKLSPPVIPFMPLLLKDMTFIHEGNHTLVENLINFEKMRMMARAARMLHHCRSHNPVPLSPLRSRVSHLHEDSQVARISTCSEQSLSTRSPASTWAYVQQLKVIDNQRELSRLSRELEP
Chain of Phospholipid hydroperoxide glutathione peroxidase GPX4 (Homo sapiens) (P36969 whole entry, looked up): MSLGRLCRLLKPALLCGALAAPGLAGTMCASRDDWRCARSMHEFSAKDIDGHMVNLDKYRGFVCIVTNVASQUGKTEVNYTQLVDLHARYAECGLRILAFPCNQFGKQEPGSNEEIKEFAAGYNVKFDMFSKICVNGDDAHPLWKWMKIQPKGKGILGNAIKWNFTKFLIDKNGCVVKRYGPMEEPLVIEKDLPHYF
Chain of Glutathione peroxidase 1 (Homo sapiens) (P07203 whole entry, looked up): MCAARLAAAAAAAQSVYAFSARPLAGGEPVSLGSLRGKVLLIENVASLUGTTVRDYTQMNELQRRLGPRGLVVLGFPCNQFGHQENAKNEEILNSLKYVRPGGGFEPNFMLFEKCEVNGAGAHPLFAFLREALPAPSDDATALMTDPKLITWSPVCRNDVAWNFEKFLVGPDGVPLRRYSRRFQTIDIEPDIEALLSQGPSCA
Chain of N-terminal Xaa-Pro-Lys N-methyltransferase 1 (Homo sapiens) (Q9BV86 whole entry, looked up): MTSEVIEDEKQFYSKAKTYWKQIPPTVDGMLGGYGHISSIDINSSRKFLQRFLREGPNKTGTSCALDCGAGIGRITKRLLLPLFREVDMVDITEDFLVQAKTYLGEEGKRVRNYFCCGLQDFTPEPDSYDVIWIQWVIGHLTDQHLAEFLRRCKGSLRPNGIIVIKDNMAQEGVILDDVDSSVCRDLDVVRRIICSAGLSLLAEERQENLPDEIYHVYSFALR

`COc1ccc(C=CC(=O)O)cc1`: the Potency entry in assay [1], in assay [2], in [3] and in [4] was “inactive” each time.
`CCOC(=O)c1c(NC(=O)c2ccc(S(=O)(=O)N(C)C3CCCCC3)cc2)sc2c1CCN(C(C)C)C2`: the Potency in [1] was 9.52 µM (active); in [2], 5.35 µM (active); in assay [6], 89.1 µM (active); in assay [8] it was 4.26 µM (active); in assay [9], 20 µM (active). Moreover, the Potency result in [5] and in assay [7] was “inactive” in each case.
For the molecule `Oc1cccc(C(Nc2ccccn2)c2ccc3cccnc3c2O)c1Cl` (stereo not drawn), the Potency in [1] is 13.5 µM (active); in assay [2], 10.7 µM (active). Moreover, the Potency result in [5], in assay [6], in assay [7], in assay [8] and in [10] was “inactive” each time.
Consider `N[C@@H]1CCCCN(c2c(F)cc3c(=O)c(C(=O)O)cn(C4CC4)c3c2Cl)C1`, for which the Potency entry in assay [1], in assay [2], in assay [3] and in [4] was “inactive” throughout.
As for `CC1(C)C(/C=C/C=C/C=C/C=C2/N(CCCCS(=O)(=O)O)c3ccc4ccccc4c3C2(C)C)=[N+](CCCCS(=O)(=O)[O-])c2ccc3ccccc3c21`, the Potency is 26.8 µM (active) in [1] and 13.5 µM (active) in assay [2]. Also, the Potency result in [3] was “inactive”.
For `Cc1cccc(OCCCSc2nc(-c3ccc(C(C)(C)C)cc3)nc3cc(=O)[nH]n23)c1C`, the Potency result in [1], in assay [6], in assay [7], in assay [8], in assay [10] and in assay [9] was “inactive” each time. The values for the Potency in [2] and in assay [5] were 13.5 µM (active) and 37.9 µM (active), respectively.
Take `Cc1cccn2c(=O)cc(CSc3nnc(NC(=O)COc4ccccc4)s3)nc12`: the Potency result in [1], in assay [6], in assay [8], in assay [10] and in [9] was “inactive” each time. Also, the Potency in assay [2] was 6.74 µM (active); in assay [5], 67.5 µM (active).
Regarding `Cc1ccc2nc(NC(=O)CSc3nccn3Cc3ccccc3)sc2c1`, the Potency is 8.49 µM (active) in [1] and 9.52 µM (active) in assay [2].
The like results for `COC(=O)c1cc(S(C)(=O)=O)ccc1OC` were, in that order, “inactive” and “inactive”.
In the case of `CN[C@@H](C)C(=O)N[C@H](C(=O)N1CCC[C@H]1c1nc(C(=O)c2ccc(F)cc2)cs1)C1CCCCC1`, the Potency result in assay [1], in assay [2], in assay [3] and in [4] was “inactive” in each case. For the same molecule, the Z-AUC was -0.196 (inactive) in assay [11], -0.329 in [11] (measured here: PEO1 parental Z-AUC) and -0.73 in assay [11] (measured here: PEO4 Z-AUC).
Take `COc1ccc(CCNc2nc(SCc3cccc(F)c3)nc3ccccc23)cc1OC`: the results for the Potency in assay [1] and in assay [2] were 0.301 µM (active) and 0.756 µM (active), respectively.
As for `CC(C)[C@H](N)C(=O)O`, the Potency result in assay [1], in assay [2], in assay [3] and in [4] was “inactive” throughout.
In the case of `COc1ccc(CCNC(=O)c2nc(SCc3ccccc3F)ncc2Cl)cc1OC`, the Potency result in [1] is “inactive”. For the same molecule, in assay [2], the Potency is 0.379 µM (active).
The like results for `COc1ccccc1Cn1cc(C(=O)c2ccc(Cl)cc2)c(=O)c2cc3c(cc21)OCCO3` were, in that order, 2.68 µM (active) and 2.68 µM (active).
As for `CCOC(=O)N1CCc2c(sc3c2c(=O)n(Cc2ccccc2)c(=O)n3CC(=O)Nc2cccc(C)c2)C1`, the Potency was 1.51 µM (active) in assay [1] and 4.25 µM (active) in assay [2].
For the molecule `CCOc1cc(CNC(=O)c2ccc(C)c(NC(=O)c3nsc4ccccc34)c2)ccc1OC`, the Potency entry in assay [1] was “inactive”. For the same molecule, the Potency in assay [2] was 1.51 µM (active).
`Oc1c(C(c2ccccc2)N2CCN(c3cccc(Cl)c3)CC2)sc2nc(-c3ccco3)nn12` (stereo not drawn): the figures for the Potency in [1], in assay [2] and in [5] were 13.5 µM (active), 5.35 µM (active) and 47.8 µM (active), respectively. The Potency result in assay [6] and in [7] was “inactive” throughout. Also, the outcome in assay [8] is “inactive [at 12.7 µM]”.
With `Nc1c(-c2nc(-c3ccc4c(c3)OCO4)cs2)c2ccccn2c1C(=O)c1ccccc1`, the Potency entry in assay [1] is “inactive”. Moreover, the Potency in assay [2] was 0.425 µM (active).
In the case of `CCc1ccc(CNC(=O)C2CCCN(c3nnc(C)c4c(C)n(-c5ccc(OC)cc5)nc34)C2)cc1` (stereo not drawn), the Potency in [1] was 7.56 µM (active); in assay [2], 1.69 µM (active).
In the case of `CC(C)[C@H]1CC[C@H](C)C[C@H]1O`, the Potency result in assay [1], in assay [2], in [3] and in assay [4] was “inactive” throughout.
With `Cc1ccc(OCC(=O)Nc2cccc(OCc3cc(=O)n4cccc(C)c4n3)c2)cc1C`, in assay [1], the Potency result was “inactive”. Further, the Potency in assay [2] was 0.756 µM (active).
Consider `CC(C)(C)c1ccc(-c2nc(SCCCOc3ccccc3)n3[nH]c(=O)cc3n2)cc1`, for which the Potency result in assay [1], in [6], in assay [7], in assay [8], in assay [10] and in assay [9] was “inactive” in each case. Also, the Potency is 10.7 µM (active) in [2] and 60.1 µM (active) in assay [5].
For `COc1ccc2c(c1)CCc1sc(NC(=O)c3cccc(Br)c3)nc1-2`, in assay [1], the Potency entry is “inactive”. Moreover, the Potency in assay [2] is 5.35 µM (active).
Turning to `CCc1cccc(CC)c1-n1c(CC(C)C)c(C(=O)N2CCNCC2)cc(-c2nc(-c3ccc(Cl)cc3)cs2)c1=O`, the figures for the Potency in [1] and in [2] were 9.52 µM (active) and 10.7 µM (active), respectively.
Turning to `O=C(Nc1cccc(Cl)c1)c1c(NC(=O)C(F)(F)F)sc2c1CCCC2`, the Potency was 4.46 µM (active) in assay [1], 0.354 µM (active) in assay [2], 5.4 µM (active) in [12] and 37.9 µM (active) in assay [5]. Also, the Potency entry in [6], in assay [7], in assay [8] and in [10] was “inactive” each time.
As for `CN(CCCCCCCCCCN(C)C(=O)Oc1cccc([N+](C)(C)C)c1)C(=O)Oc1cccc([N+](C)(C)C)c1`, the Potency result in assay [1], in [2], in assay [3] and in assay [4] was “inactive” throughout.
`CCOC(=O)c1cc(S(=O)(=O)N2CCN(c3cc(Cl)ccc3C)CC2)[nH]n1`: the Potency in assay [1] is 26.8 µM (active); in [2] it was 1.2 µM (active).
As to `COc1ccc(-c2n[nH]c3c2cnc2cc(OC)c(OC)cc23)cc1`, the Potency result in [1] and in assay [2] was “inactive” in each case.
As to `CCc1nnc(NC(=O)CSc2nc3c([nH]c4ccccc43)c(=O)n2-c2ccc(OC)cc2)s1`, in [2], the Potency was 4.25 µM (active).
With `O=C(CSc1nc(-c2ccc(F)cc2)nc2c1Cc1ccccc1O2)Nc1cccc(C(=O)O)c1`, the Potency entry in assay [1], in [6], in [7], in assay [8] and in assay [10] was “inactive” in each case. Also, the Potency is 6.02 µM (active) in assay [12]; 6.01 µM (active) and 151 nM (active) in assay [5].
With `CCOC(C(=O)N(C)CCN(C)CCc1ccccc1)(c1ccccc1)c1ccccc1`, the Potency in assay [2] was 6.01 µM (active).
